WT yeast gro inh = growth inhibition of WT yeast, mitochondrial fusion screen. mitochondrial fusion phenotypic screen, WT strain. inhibition, % at 10 µM. actives 2.1% (n = 190,000). AID 1362; in the data active = inhibition above about 58%; tested in S. cerevisiae
RAM network inh = yeast RAM network inhibition | S. cerevisiae dse1pr::URA3 reporter, 5-FOA growth OD615, 2 d; analog-sensitive cbk1-as2 kinase mutant strain | inhibition, % at 50 µM | actives 1.8% (n = 190,000);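 active = inhibition above a set limit, 3 SD over mean compound inhibition, cut at about 8.4% in these data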;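 note: inhibition rescues growth on 5-FOA so higher OD means more RAM inhibition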
CHOP inhibitor = blocks CHOP induction under ER stress; CHO-K1 CHOP-promoter luciferase, tunicamycin-induced, 15-18 h; inhibition, % at 10 µM; actives 3.8% (n = 220,000);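 active = compounds that reduced the stress-induced luciferase reporter signal by more than about 70% of percent inhibition, limit read from the data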
L major viab = Leishmania major promastigote growth inhibition. AID 1063. actives 9% (n = 200,000). Leishmania major promastigotes, resazurin fluorescence viability. inhibition, % at 10 µM; in the data active = inhibition above about 50%;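 note: promastigotes grown with compound for 44 hours at 28 °C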
CHOP confirm = confirmation of CHOP induction inhibitors; shares compounds with CHOP inhibitor; actives 45% (n = 2,100); CHO-CHOP promoter luciferase reporter, tunicamycin-induced, luminescence; inhibition, % at 10 µM;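 active = mean of three repeat readings of reporter signal inhibition above a set limit, cut at about 70% in these data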
A number is an active result; i = inactive; nt = not tested or not shown. A selection: hits, their analogues and other compounds. The true share with any hit is near 13%.

SMILES | WT yeast gro inh | RAM network inh | CHOP inhibitor | L major viab | CHOP confirm
CC(C)[C@H](NC(=O)c1ccccc1F)C(=O)Nc1nc2c(s1)CCCC2 | i | i | i | i | nt
NC(=O)CC(NC(=O)Cc1cccc2ccccc12)c1ccc(NCc2ccccc2)c([N+](=O)[O-])c1 (stereo unspecified) | nt | nt | 101.0 | nt | 91.4
Cc1cccc(C)c1NC(=O)COc1ccccc1C(=O)Nc1ccc(Br)cn1 | i | i | 106.3 | i | 101.5
Clc1ccc(Cn2cc(/C=N/n3cnnc3)c3ccccc32)c(Cl)c1 | i | i | 108 | i | i
COC(=O)C(C#N)c1nc2ccccc2nc1N1CCCC1 (stereo unspecified) | i | i | i | i | nt
Cc1nn(-c2ccccc2)c(N)c1N=Nc1ccccc1 | i | i | i | i | nt
Cc1cc(-c2ccccc2)n(-c2cc(N/N=C/c3ccccc3O)ncn2)n1 | i | i | 101.6 | 99.6 | i
CCn1ccnc1CN1CCc2c([nH]c3ccccc23)C1CC(C)C (stereo unspecified) | i | i | i | i | nt
O=C(CCCN1C(=O)/C(=C\c2cccs2)SC1=S)Nc1ccc(C(=O)O)cc1 | i | i | i | i | nt
CCOc1cc(CNc2ccc(O)cc2)ccc1OCc1ccc(Cl)cc1Cl | i | i | 103 | i | 112
CCCCn1c(/N=C/c2c[nH]c3ccccc23)nc2ccccc21 | i | i | 111.0 | i | 116.7
CCOC(=O)c1ccc(NC(=S)Nc2ccc3[nH]c(=O)[nH]c3c2)cc1 | nt | nt | i | nt | nt
O=C1c2ccccc2C(=O)C12OC2c1ccc(Cl)cc1 (stereo unspecified) | i | i | 109 | i | i
O=C(NCC1CCCO1)C(c1ccc(F)cc1)N(Cc1ccc2c(c1)OCO2)C(=O)c1ccc(CN2CCOCC2)o1 (stereo unspecified) | i | i | i | i | nt
COc1ccc(/C=C2/C(=O)ON=C2c2ccccc2)cc1OC | i | i | 105 | i | 104
Cc1ccc(S(=O)(=O)Cc2nc3ccccc3c(=O)[nH]2)cc1 | i | i | i | i | nt
O=[N+]([O-])c1c(NCc2ccccc2)cc(N2CCc3ccccc3C2)c2nonc12 | i | i | i | i | nt
CCN1CCN(Cc2ccc(NC(=O)c3cc(NC(=O)c4cncc(-c5ccc(C#N)cc5)c4)cc(OC)c3)cc2C(F)(F)F)CC1 | nt | nt | 106.6 | nt | i
COc1cc(-c2nc3ccc4ccccc4c3c3c2CCC3)cc(OC)c1O | 97.9 | i | 102.5 | 98.9 | 106.3
Cc1cc(/C=C2\C(=O)NN(c3ccccc3)C2=O)c(C)n1-c1ccccc1O | nt | nt | 96.4 | nt | i
CCCC(C)NC(=O)COc1ccc(S(=O)(=O)N2CCCC2)cc1 (stereo unspecified) | i | i | i | i | nt
Cc1cc(=O)n2c3c(sc2n1)C(=O)N(Cc1ccccc1)C3=O | i | i | 105.1 | i | i
CC(=O)C1=C(C)NC(SCC(=O)c2ccc(-c3ccccc3)cc2)=C(C#N)C1c1cccnc1 (stereo unspecified) | i | i | 97 | i | i
CC1=CC(C)(C)N2C(=O)C(=O)c3cc(OC(=O)c4ccco4)cc1c32 | i | i | i | i | nt
N#Cc1c(N)nc(SCC(=O)C23CC4CC(CC(C4)C2)C3)c(C#N)c1-c1ccc(Cl)cc1 | i | i | 100.5 | i | 83.4
SMILES | WT yeast gro inh | RAM network inh | CHOP inhibitor | L major viab | CHOP confirm
CC(C)(O)C#Cc1ccc(CN2CCN(Cc3ccccc3)C(CCO)C2)s1 (stereo unspecified) | i | i | i | i | nt
O=C(O)c1ccc(N2CCS(=O)(=O)CC2)cc1 | i | i | i | i | nt
O=S(=O)(c1ccc(-c2ccon2)s1)N1CCN(CCN2CCOCC2)CC1 | nt | nt | i | nt | nt
CN(C)c1ncc(C2=C(Cl)C(=O)C(N3CCCC3)=C(Cl)C2=O)s1 | i | i | 108.1 | i | i
Cc1nn(C(C)(C)C)c(C)c1/C=N/OC(=O)Nc1ccc(Cl)cc1 | nt | nt | 99 | nt | 117
CCCN(CCC)C(=O)CSc1nc2ccccc2c(=O)n1C1CCCC1 | i | i | 97.5 | i | i
CCOC(=O)c1c(NC(=S)NCC2CCCO2)sc(C)c1C (stereo unspecified) | i | i | i | i | nt
COC(=O)CCN1CCN(S(=O)(=O)c2ccccc2Br)CC1 | i | i | i | i | nt
O=C(OCC#CCSc1nnc(-c2ccccc2)o1)c1cccs1 | i | i | i | i | nt
O=C(COC(=O)C12CC3CC(CC(C3)C1)C2)Nc1ncc(Cl)cc1Cl | i | i | i | i | nt
COc1ccc(NCC(=O)n2c(C)c(C)c3ccccc32)cc1 | i | i | i | i | nt
CN(/N=C/c1ccncc1)c1cnn(-c2ccc(F)c(Cl)c2)c(=O)c1Cl | i | i | 100.2 | i | i
CCOC(=O)Cn1c(=NC(=O)c2nc3ccccc3s2)sc2cc(S(N)(=O)=O)ccc21 | i | 10.3 | 103.2 | i | i
Cc1cc([N+](=O)[O-])ccc1NC(=O)c1ccco1 | i | i | i | i | nt
O=C(Cc1ccccc1)NC(=S)Nc1cccc(C(F)(F)F)c1 | i | i | 107.7 | i | 101.5
CCCCC(=O)/C=C/n1c(=S)oc2ccccc21 | i | i | 107.8 | i | i

Assay outcomes (PubChem BioAssay)
